In PubChem BioAssay (NCATS):
Results filed as inconclusive are left out. Active and inactive are the calls of the source. Calls come from the whole dose curve; as a rule, active = well fitted curve in the direction sought with a large enough effect; inconclusive = small, poorly fitted or top-dose-only effect, or another doubt; inactive = no such curve, though single readings can be large; an effect the other way counts as inactive or inconclusive.

Key:
[1] = target: Muscarinic acetylcholine receptor M1 (Rattus norvegicus) (UniProt P08482); test: qHTS Assay for Antagonists of Acetylcholine Muscarinic M1 Receptor: Kinetic Measurement of Intracellular Calcium Response (AID 943); note: nearly all actives have a fitted effect of over 75% in size
Method in brief: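 CHO cells stably expressing rat M1 were loaded with no-wash Fluo-4 dye for 1 h at 37C, pre-incubated 10 min with compound, then challenged with EC80 carbachol (100 nM final); kinetic calcium read 4 min, peak/basal ratio.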

[2] = target: Muscarinic acetylcholine receptor M1 (Rattus norvegicus) (UniProt P08482); test: qHTS Assay for Antagonists of Acetylcholine Muscarinic M1 Receptor: Measurement of IP-One Response (AID 944); note: nearly all actives have a fitted effect of over 75% in size
Method in brief: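 CHO cells expressing rat M1 receptor, recovered overnight, were pre-incubated 10 min with compound, then stimulated 30 min with carbachol at EC80 (200 nM) in LiCl-containing buffer, pH 7.4. IP1 accumulation was read by HTRF (620/665 nm).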

3D7 = test: qHTS profiling for inhibitors of Plasmodium falciparum proliferation (AID 504749); note: nearly all actives have a fitted effect of over 60% in size; conditions: P. falciparum in erythrocytes, SYBR Green DNA, 72 h; series mostly up to 28.7 µM
Method in brief: (§1)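 P. falciparum-infected erythrocytes (0.3% parasitemia, 2.5% hematocrit final) were exposed to compounds for 72 h at 37 C in 5% CO2, then lysed with SYBR Green buffer overnight at room temperature; parasite DNA fluorescence was normalized to artemisinin and DMSO controls.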

7G8 = test: as above; conditions: P. falciparum in erythrocytes, SYBR Green DNA, 72 h; series mostly up to 28.7 µM
Method in brief: as §1

AS120 = test: as above; conditions: P. falciparum in erythrocytes, SYBR Green DNA, 72 h; series mostly up to 28.7 µM
Method in brief: as §1

ATS189 = test: as above; conditions: P. falciparum in erythrocytes, SYBR Green DNA, 72 h; series mostly up to 28.7 µM
Method in brief: as §1

CP185 = test: as above; conditions: P. falciparum in erythrocytes, SYBR Green DNA, 72 h; series mostly up to 28.7 µM
Method in brief: as §1

CP238 = test: as above; conditions: P. falciparum in erythrocytes, SYBR Green DNA, 72 h; series mostly up to 28.7 µM
Method in brief: as §1

CP247 = test: as above; conditions: P. falciparum in erythrocytes, SYBR Green DNA, 72 h; series mostly up to 28.7 µM
Method in brief: as §1

CP250 = test: as above; conditions: P. falciparum in erythrocytes, SYBR Green DNA, 72 h; series mostly up to 28.7 µM
Method in brief: as §1

CP256 = test: as above; conditions: P. falciparum in erythrocytes, SYBR Green DNA, 72 h; series mostly up to 28.7 µM
Method in brief: as §1

CP265 = test: as above; conditions: P. falciparum in erythrocytes, SYBR Green DNA, 72 h; series mostly up to 28.7 µM
Method in brief: as §1

Dd2 = test: as above; conditions: P. falciparum in erythrocytes, SYBR Green DNA, 72 h; series mostly up to 28.7 µM
Method in brief: as §1

FAB9 = test: as above; conditions: P. falciparum in erythrocytes, SYBR Green DNA, 72 h; series mostly up to 28.7 µM
Method in brief: as §1

HB3 = test: as above; conditions: P. falciparum in erythrocytes, SYBR Green DNA, 72 h; series mostly up to 28.7 µM
Method in brief: as §1

ICS = test: as above; conditions: P. falciparum in erythrocytes, SYBR Green DNA, 72 h; series mostly up to 28.7 µM
Method in brief: as §1

P94_40 = test: as above; conditions: P. falciparum in erythrocytes, SYBR Green DNA, 72 h; series mostly up to 28.7 µM
Method in brief: as §1

PAD = test: as above; conditions: P. falciparum in erythrocytes, SYBR Green DNA, 72 h; series mostly up to 28.7 µM
Method in brief: as §1

TAB109 = test: as above; conditions: P. falciparum in erythrocytes, SYBR Green DNA, 72 h; series mostly up to 28.7 µM
Method in brief: as §1

TAB113 = test: as above; conditions: P. falciparum in erythrocytes, SYBR Green DNA, 72 h; series mostly up to 28.7 µM
Method in brief: as §1
Potency is the fitted concentration of half-maximal effect.

Sequence of Muscarinic acetylcholine receptor M1 (Rattus norvegicus) (P08482 whole entry, looked up): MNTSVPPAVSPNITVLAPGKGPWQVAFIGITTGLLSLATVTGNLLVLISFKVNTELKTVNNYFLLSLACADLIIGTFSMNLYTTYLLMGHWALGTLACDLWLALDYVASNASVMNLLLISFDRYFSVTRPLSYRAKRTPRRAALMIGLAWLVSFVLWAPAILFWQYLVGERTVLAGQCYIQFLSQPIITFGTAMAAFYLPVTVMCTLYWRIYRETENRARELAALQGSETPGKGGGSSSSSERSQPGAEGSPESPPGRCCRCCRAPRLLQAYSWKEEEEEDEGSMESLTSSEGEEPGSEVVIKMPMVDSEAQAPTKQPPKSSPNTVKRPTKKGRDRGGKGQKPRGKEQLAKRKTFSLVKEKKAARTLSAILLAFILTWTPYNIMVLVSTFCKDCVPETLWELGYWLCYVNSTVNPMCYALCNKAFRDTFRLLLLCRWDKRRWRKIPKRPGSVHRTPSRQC

`OC[C@H]1O[C@@H](n2cnc3c(NCCc4ccccc4)ncnc32)[C@H](O)[C@H]1O` was tested, and the Potency [1] was “inactive” and the Potency [2] was “inactive”.

`CC(C)C[C@H]1C(=O)N2CCCC2[C@]2(O)O[C@](NC(=O)[C@@H]3C=C4c5cccc6[nH]c(Br)c(c56)C[C@H]4N(C)C3)(C(C)C)C(=O)N12` (stereo partly specified) was tested, and the Potency (3D7) was 3.98 µM (active), the Potency (7G8) was 0.708 µM (active) and the Potency (AS120) was 3.55 µM (active). The Potency (ATS189) was 5.01 µM (active), the Potency (CP185) was 11.2 µM (active) and the Potency (CP238) was 10 µM (active). For the same molecule, the Potency (CP247) was 8.91 µM (active), the Potency (CP250) was 12.6 µM (active) and the Potency (CP256) was 11.2 µM (active). For the same molecule, the Potency (CP265) was 5.62 µM (active), the Potency (Dd2) was 2.51 µM (active) and the Potency (FAB9) was 8.91 µM (active). For the same molecule, the Potency (HB3) was 2.82 µM (active), the Potency (ICS) was 0.708 µM (active) and the Potency (P94_40) was 2.82 µM (active). For the same molecule, the Potency (PAD) was 3.98 µM (active), the Potency (TAB109) was 5.62 µM (active) and the Potency (TAB113) was 3.16 µM (active).

With `CC(C)CN(C)c1nc(N)c(C(=O)N=C(N)N)nc1Cl` the Potency [2] was “inactive”.

In the case of `CC(=O)NCCc1ccc(O)c(O)c1`, the Potency [1] is reported as “inactive”.

For `CO[C@H]1/C=C/O[C@@]2(C)Oc3c(C)c(O)c4c(O)c(c(/C=N\N5CCN(C6CCCC6)CC5)c(O)c4c3C2=O)NC(=O)/C(C)=C\C=C\[C@H](C)[C@H](O)[C@@H](C)[C@@H](O)[C@@H](C)[C@H](OC(C)=O)[C@@H]1C`, the Potency (3D7) was 1.26 µM (active), the Potency (7G8) was 0.141 µM (active) and the Potency (AS120) was 0.126 µM (active). For the same molecule, the Potency (ATS189) was 1.41 µM (active), the Potency (CP185) was 1.58 µM (active) and the Potency (CP238) was 2.24 µM (active). The Potency (CP247) was 1.41 µM (active), the Potency (CP250) was 3.16 µM (active) and the Potency (CP256) was 2.82 µM (active). For the same molecule, the Potency (CP265) was 1.26 µM (active), the Potency (Dd2) was 0.447 µM (active) and the Potency (FAB9) was 10 µM (active). The Potency (HB3) was 0.794 µM (active), the Potency (ICS) was 0.112 µM (active) and the Potency (P94_40) was 0.224 µM (active). The Potency (PAD) was 0.199 µM (active), the Potency (TAB109) was 1.26 µM (active) and the Potency (TAB113) was 0.282 µM (active).

In the case of `COc1ccc2c(c1)c(CC(=O)O)c(C)n2Cc1ccc(F)cc1`, the Potency [1] is reported as “inactive” and the Potency [2] is reported as “inactive”.

For `N[C@H](Cc1ccc(O)c(O)c1)C(=O)O`, the Potency (3D7) was “inactive”, the Potency (AS120) was “inactive” and the Potency (ATS189) was “inactive”. The Potency (CP185) was “inactive”, the Potency (CP238) was “inactive” and the Potency (CP247) was “inactive”. The Potency (CP250) was “inactive”, the Potency (CP256) was “inactive” and the Potency (CP265) was “inactive”. The Potency (FAB9) was “inactive”, the Potency (HB3) was “inactive” and the Potency (ICS) was “inactive”. The Potency (P94_40) was “inactive”, the Potency (PAD) was “inactive” and the Potency (TAB109) was “inactive”. For the same molecule, the Potency (TAB113) was “inactive”.

`CC(C)(C)[C@]1(O)CCN2CC3c4ccccc4CCc4cccc(c43)[C@@H]2C1` (stereo partly specified) was tested, and the Potency (7G8) was 11.2 µM (active), the Potency (Dd2) was 10 µM (active) and the Potency (ICS) was 10 µM (active).

In the case of `CCCC(=O)NCCc1c2n(c3ccc(OC)cc13)Cc1ccccc1-2`, the Potency [1] is reported as “inactive” and the Potency [2] is reported as “inactive”.

In the case of `CN1C[C@H](C(=O)N[C@]2(C)O[C@@]3(O)C4CCCN4C(=O)[C@H](Cc4ccccc4)N3C2=O)C[C@@H]2c3cccc4[nH]cc(c34)C[C@H]21` (stereo partly specified), the Potency (3D7) is reported as 8.91 µM (active), the Potency (7G8) is reported as 0.158 µM (active) and the Potency (AS120) is reported as 1.41 µM (active). The Potency (ATS189) was 3.98 µM (active), the Potency (CP185) was 7.94 µM (active) and the Potency (CP238) was 5.62 µM (active). For the same molecule, the Potency (CP247) was 7.08 µM (active), the Potency (CP250) was 11.2 µM (active) and the Potency (CP256) was 7.94 µM (active). For the same molecule, the Potency (CP265) was 5.62 µM (active), the Potency (Dd2) was 2.82 µM (active) and the Potency (FAB9) was 10 µM (active). The Potency (HB3) was 2.24 µM (active), the Potency (ICS) was 0.1 µM (active) and the Potency (P94_40) was 3.16 µM (active). The Potency (PAD) was 0.355 µM (active), the Potency (TAB109) was 7.08 µM (active) and the Potency (TAB113) was 3.55 µM (active).

In the case of `COc1ccc(CCNC[C@@H](O)c2ccc(O)cc2)cc1OC`, the Potency (3D7) is reported as “inactive”, the Potency (7G8) is reported as “inactive” and the Potency (AS120) is reported as “inactive”. The Potency (ATS189) was “inactive”, the Potency (CP185) was “inactive” and the Potency (CP238) was “inactive”. The Potency (CP247) was “inactive”, the Potency (CP250) was “inactive” and the Potency (CP256) was “inactive”. The Potency (CP265) was “inactive”, the Potency (Dd2) was “inactive” and the Potency (FAB9) was “inactive”. For the same molecule, the Potency (HB3) was “inactive”, the Potency (ICS) was “inactive” and the Potency (P94_40) was “inactive”. For the same molecule, the Potency (PAD) was “inactive”, the Potency (TAB109) was “inactive” and the Potency (TAB113) was “inactive”.

In the case of `NCCCCNS(=O)(=O)c1cccc2c(Cl)cccc12`, the Potency [1] is reported as 14.1 µM (active) and the Potency [2] is reported as 17.8 µM (active).
